Compounds with a hit are over-represented: about 1.6% of the library has one in this group of screens.
Peg3 imprint = inducers of genomic imprint erasure in mouse ES cells; actives 0.02% (n = 110,000); Potency, µM (top dose mostly 60.7 µM), usual class: activators; mouse ES Peg3-LacZ reporter, beta-gal luminescence, 40 h
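Readout: BetaGlo luminescence (5 min, room temp) for LacZ from the normally silent maternal Peg3 allele in female Peg3LacZ-Neo ES cells. Cells 300/well, 40 h, 37C, 5% CO2. Data normalized per plate to negative controls.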
Epigenetic mod = derepresses silenced GFP locus in mouse C127i cells; mouse C127i GFP locus derepression, cytometry, 30 h; Potency, µM (series often up to 46.1 µM); actives 0.09% (n = 68,000)
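Read-out is the number of GFP-positive cells, scored as fluorescent objects 20 to 120 um wide, reflecting derepression of a silenced CMV-GFP reporter in murine C127i cells after 30 h compound exposure at 37 C.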
UbGFP stabilizer = inhibits proteasome, raising ubiquitin-GFP reporter fluorescence. 67,000 tested, under 10 active. Potency, µM (series often up to 45.9 µM), most hits filed as activators. Ubiquitin-GFP reporter cells, proteasome inhibition, GFP fluorescence; response scale: untreated = 0%, 10 µM MG-132 = 100%; active means well fitted activation curve with a large enough effect, not every such curve was filed as active; inconclusive means small, poorly fitted or top-dose-only effect, or another doubt; inactive means no such curve, though single readings can be large or run the other way
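Proteasome blockade was scored as a rise in GFP-expressing U2OS cells carrying a ubiquitin(G76V)-GFP construct, imaged after 4 hr compound treatment at 37 °C across a 46 uM–2.9 nM series.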
p53ts 32C tox = p53ts cell cytotoxicity, permissive temperature; H1299-p53A138V at 32C, ATP luminescence viability, 24 h; Potency, µM (doses to about 46.1 µM), actives largely listed as cytotoxic; actives 0.93% (n = 130,000); AID 924; further: nearly all actives have a fitted effect of over 55% in size
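ATP-content luminescence (ATPlite) read-out after 24 h compound exposure at 32C in H1299-p53A138V cells (600/well). Tested up to 46 uM. Normalized to DMSO (0%) and 100 uM tamoxifen (100% killing); Hill-fit AC50.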
HBB splicing = hemoglobin beta splicing modulation | Potency, µM (titrated, usually from 46.1 µM), usual class: activators | HBB splicing reporter cell assay, activation; EGFP reporter with mutant IVS2-654 intron; response scale: normalised to 500 nM splice-correcting PNA | actives 0.06% (n = 65,000)
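Compounds were applied for 2 days to HeLa EGFP-654 cells, 500/well in Optimem with 2% FCS. The reporter's EGFP is disrupted by mis-splicing of beta-globin intron IVS2-654. Readout: summed well GFP fluorescence from 488 nm laser scanning; reference was 500 nM antisense […] 654 PNA.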
p53ts 39C kill = kills p53ts cells at the nonpermissive temperature | AID 902 | H1299-p53A138V viability at 39C, ATP luminescence, 24 h | actives 1.5% (n = 130,000) | Potency, µM (highest dose often 46.1 µM), actives largely listed as cytotoxic; further: nearly all actives have a fitted effect of over 55% in size
Hits are given with their value; n = inactive; u = inconclusive; x = not tested or not shown; ! = repeats disagree; [ ] = another dose, or the depositor's remark. Unless noted, the call rests on the fitted dose curve; in most records, active means well fitted curve in the direction sought with a large enough effect; inconclusive means small, poorly fitted or top-dose-only effect, or another doubt; inactive means no such curve, though single readings can be large; an effect the other way counts as inactive or inconclusive.

SMILES	Peg3 imprint	Epigenetic mod	UbGFP stabilizer	p53ts 32C tox	HBB splicing	p53ts 39C kill
O=C(Nc1ccc2c(c1)OCO2)C1CCCN(c2nc3ccccc3s2)C1 (stereo unspecified)	n	n	n	20µM	n	u
Fc1ccc([C@H]2CCNC[C@H]2COc2ccc3c(c2)OCO3)cc1	n	n	n	32µM	x	10µM
CCOc1ccc(NC(=O)c2ccccc2CO)cc1	n	n	n	u	n	u
N#Cc1c(N2CCCC2)nc(N)c2c(N)nc(N3CCCC3)cc12	n	n	n	12.6µM	n	n
Cc1ccc(C(=O)Nc2onc3c2CCCC3)cc1	n[10.9 µM]	x	x	4µM	x	6.3µM
COc1cccc(CNC(=O)c2ccc3c(c2)sc2nc(-c4ccccc4)cn23)c1OC	n[10.9 µM]	x	x	n	x	n
CN1CCN(C(=O)Nc2cccc(Cl)c2)c2cccnc21	n[10.9 µM]	x	x	n	x	n
COc1cc2c(C#N)c(N3CCN(c4ccccc4OC)CC3)nc(N)c2c(N)n1	n	n	n	u	n	u
C=CCNC(=O)c1ccc(OC)cc1OC	n	n	n	n	n	n
O=C(OCC1OC(OC(=O)c2cc(O)c(O)c(OC(=O)c3cc(O)c(O)c(O)c3)c2)[C@@H](OC(=O)c2cc(O)c(O)c(OC(=O)c3cc(O)c(O)c(O)c3)c2)C(OC(=O)c2cc(O)c(O)c(OC(=O)c3cc(O)c(O)c(O)c3)c2)C1OC(=O)c1cc(O)c(O)c(OC(=O)c2cc(O)c(O)c(O)c2)c1)c1cc(O)c(O)c(OC(=O)c2cc(O)c(O)c(O)c2)c1 (stereo partly specified)	n	x	x	10µM	x	6.3µM
Cc1cccc(-n2ncc3c(NC4CCCCC4)ncnc32)c1	n	x	n	10µM	n	16µM
COc1ccc(-n2nc3ccccc3n2)cc1	n	n	n	n	n	n
CCCCN(C)CC(O)Cn1cc(/C=C/C(=O)c2ccc(OCC)cc2)c2ccccc21 (stereo unspecified)	n[10.9 µM]	x	x	16µM	x	5µM
O=C(NCc1cccnc1)C(=O)NCC(c1cccnc1)N1CCN(c2ccc(F)cc2)CC1 (stereo unspecified)	n[10.9 µM]	x	x	n	x	u
Cc1ccc(CSc2ncc(Cl)c(C(=O)Nc3nc4ccc(C)cc4s3)n2)cc1	n[10.9 µM]	x	x	n	x	n
O=C(Nc1ccc(C(=O)N2CCN(c3ccc(F)cc3)CC2)cc1)c1nsc2ccccc12	n[10.9 µM]	x	x	n	x	n
CCOc1ccccc1NC(=O)Nc1ccc2nc(N3CCN(C)CC3)cc(C)c2c1	n[10.9 µM]	x	x	u	x	10µM
COC(=O)C/C=C\[C@@H](C)[C@@H](/C=N\O[C@@H]1O[C@H](COC(C)=O)[C@H](OC(C)=O)[C@H](OC(C)=O)[C@H]1OC(C)=O)OC	x	x	x	n[9.22 µM]	n[9.22 µM]	n[9.22 µM]
O=S(=O)(Nc1cccc(-c2ccc(N3CCCCCC3)nn2)c1)c1ccc(F)cc1	n[10.9 µM]	x	x	u	x	n
CN(C)c1ccc(C(=O)Nc2nc3c(s2)CCCC3)cc1	n	x	n	u	n	u
CCOc1ccc(NC(=O)c2nccnc2CO)cc1	n	n	n	13µM	n	10µM
Cc1nc2c(-c3ccccc3)c(C)nn2c(N)c1-c1ccccc1	x	x	x	11µM	x	u
CC(=O)Nc1ccc(NC(=O)c2cc(-c3ccc4c(c3)OCCO4)on2)cc1	n[10.9 µM]	x	x	u	x	1.6µM
COc1ccc(OC)c(NC(=O)c2sc3nc4c(cc3c2N)CCCCCC4)c1	n[10.9 µM]	x	x	u	x	13µM
CCCCC(CC)CNC(=O)c1ccc(Cn2c(=O)[nH]c3cc(OC)c(OC)cc3c2=O)cc1 (stereo unspecified)	n[10.9 µM]	x	x	u	x	3.98µM
SMILES	Peg3 imprint	Epigenetic mod	UbGFP stabilizer	p53ts 32C tox	HBB splicing	p53ts 39C kill
Cc1cc(C)cc(C(=O)Nc2ccc(-c3nc4ncccc4o3)cc2)c1	n[10.9 µM]	x	x	n	x	10µM
Cc1ccc(NC2=CC(=O)C(=O)c3ccccc32)cc1	x	x	x	u	x	3.16µM
Nc1ncnc2nc[nH]c12.Nc1ncnc2nc[nH]c12.[Cl][Pt]([Cl])([Cl])[Cl]	x	n[9.22 µM]	n[9.17 µM]	x	n[9.22 µM]	x
CC1N/C(=C\C(=O)c2ccccc2)N(O)C1(C)C (stereo unspecified)	n	n	n	10µM	n[0.369 µM]	13µM
Cc1ccc(NC(=O)CCn2cccn2)cc1Cl	n[10.9 µM]	x	x	n	x	n
Cc1ccc(-n2ncc3c(NC4CCCCC4)ncnc32)cc1C	n[10.9 µM]	x	x	n	x	13µM
Cc1ccc2nc(-c3ccc(NC(=O)c4ccc(N)cc4)c(S(=O)(=O)O)c3)sc2c1	n[10.9 µM]	n[9.22 µM]	n[9.17 µM]	n[9.22 µM]	n[9.22 µM]	n[9.22 µM]
COC(=O)C(C(C)=O)C(=O)C(Cc1ccccc1)NC(=O)OCc1ccccc1 (stereo unspecified)	x	x	x	n[9.22 µM]	n[9.22 µM]	n[9.22 µM]
Cc1nc2ccccc2c(=O)n1/N=C/c1cn(-c2ccccc2)nc1-c1cccs1	n	n	n	n	n	n
CCOC(=O)CNc1ncnc2nc[nH]c12	n	x	n	7.9µM	n	u
CC(C)CCn1c(/C=C/c2ccccc2)nc2ccccc21	n[10.9 µM]	x	x	u	x	u
CCc1ccc(NS(=O)(=O)c2ccc3oc(=O)c4ncn(CC)c4c3c2)cc1	n[10.9 µM]	x	x	u	x	13µM
CC(=O)NC1=C(NC2CCS(=O)(=O)C2)C(=O)c2ccccc2C1=O (stereo unspecified)	x	x	x	15.8µM	x	u
Cc1ccc(NC(c2cccc(Cl)c2)c2nnc(-c3ccccc3)o2)cc1F (stereo unspecified)	n[10.9 µM]	x	x	n	x	n
Clc1ccc(CSc2nc3ncccc3[nH]2)cc1	n[10.9 µM]	x	x	13µM	x	10µM
CC1CCN(c2ccc(-c3nc(-c4ccccc4)no3)cc2[N+](=O)[O-])CC1	n[10.9 µM]	x	x	n	x	22µM
O=C(CCC1N=C2c3ccccc3N=C(SCc3ccc(F)cc3)N2C1=O)NCc1ccc(F)cc1 (stereo unspecified)	n[10.9 µM]	x	x	n	x	n
CCCCNc1c(C(=O)OCC)c(C)nc2c1cnn2CC	n	n	n	n	n	15.8µM!
Cc1ccc2nc(Cl)c3cc(C(=O)N4CCCC(C)C4)sc3c2c1 (stereo unspecified)	n[10.9 µM]	x	x	n	x	n

Screening results: PubChem BioAssay, National Center for Advancing Translational Sciences (NCATS)
